{
  "source": "PubChem BioAssay AID2284155",
  "about": "(EPA ToxCast)",
  "note": "Calls of active or inactive are those of the source. How the source made its calls: active means hit-call score of the fitted dose curve at least 0.9, where 1 is the maximum; inactive means score below 0.9.",
  "data": [
    {"molecular_target": "human Muscarinic Acetylcholine Receptor M4 Antagonism, conducted at France lab site, CHRM4 (gene 1132) (UniProt P08173)", "sequence (P08173 whole entry, looked up)": "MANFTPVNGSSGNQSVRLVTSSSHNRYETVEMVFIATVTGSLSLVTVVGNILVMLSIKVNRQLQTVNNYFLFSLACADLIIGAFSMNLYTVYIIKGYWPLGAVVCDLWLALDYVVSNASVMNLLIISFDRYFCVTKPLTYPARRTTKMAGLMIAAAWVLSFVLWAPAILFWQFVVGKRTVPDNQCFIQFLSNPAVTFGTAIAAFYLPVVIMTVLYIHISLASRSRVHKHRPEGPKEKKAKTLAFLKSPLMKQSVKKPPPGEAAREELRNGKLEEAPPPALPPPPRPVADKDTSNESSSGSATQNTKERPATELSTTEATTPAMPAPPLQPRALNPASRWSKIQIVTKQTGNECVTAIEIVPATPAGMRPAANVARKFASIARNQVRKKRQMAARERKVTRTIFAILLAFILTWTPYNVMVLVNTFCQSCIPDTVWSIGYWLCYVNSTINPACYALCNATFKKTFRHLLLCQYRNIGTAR", "assay": "ERF_FR_GPCR_hCHRM4: Eurofins (ERF) G Protein-Coupled Receptor (GPCR) Radioligand Binding LeadHunter Assay for human Muscarinic Acetylcholine Receptor M4 Antagonism, conducted at France lab site", "method": "ERF_FR_GPCR_hCHRM4 is a biochemical, single-readout assay that uses extracted gene-proteins in a cell-free assay. Measurements were taken 1 hour after chemical dosing in a 96-well plate. See M4 Human Acetylcholine (Muscarinic) GPCR Binding (Antagonist Radioligand) Assay, Cerep.ERF_FR_GPCR_hCHRM4 is an assay component calculated from the ERF_FR_GPCR_hCHRM4 assay. It is designed to measure radioligand binding using a type of binding reporter as detected by scintillation counting with radiometry technology.Data from the assay component ERF_FR_GPCR_hCHRM4 was analyzed at the assay endpoint, ERF_FR_GPCR_hCHRM4, in the positive analysis fitting direction relative to DMSO as the negative control and baseline of activity. Using a type of binding reporter, loss-of-signal activity can be used to understand changes in binding as they relate to gene CHRM4. To generalize the intended target to other relatable targets, this assay endpoint is annotated to the gpcr intended target family, where the subfamily is acetylcholine (Muscarinic).\nHuman cells are incubated for 60 minutes at room temprature with [3H]4-DAMP ligand (0.2 nM) and 4-Damp methiodide as control inhibitor.Test Sample Requirements: Minimum for 1) Screen: 60 ul of 10 mM stock -OR- 1 mg (pre-weighed) for 10 uM final testing. 2) Dose Response: 90 ul of 10 mM stock -OR- 1 mg (pre-weighed) for a top concentration at 10 uM.", "values": [
      {"smiles": "O=C(/C=C/c1ccc(O)cc1)CC(=O)/C=C/c1ccc(O)cc1", "AC50": "9.09 µM (active)"}
    ]}
  ]
}
